Experimental findings from PubChem BioAssay (NCATS) are described below.

Where “and” joins values, the source holds several entries; their conditions need not be identical. Equal entries are not always repeated. Results filed as inconclusive are left out. A structure can be active in one record and inactive in another. Calls of active or inactive are those of the source. Unless noted, the call rests on the fitted dose curve; in most records, active means well fitted curve in either direction with a large enough effect (not every such curve was filed as active); inconclusive means small, poorly fitted or top-dose-only effect, or another doubt; inactive means flat fitted curve, though single readings scatter. Bounds are passed on as bounds.

A short description of test [1]: AP1 Signaling Pathway (AID 357). Further: on the % scale 0 is the no-effect control and ±100 the full control effect. The settings on record: ME-180 AP-1-bla reporter, EGF-induced, beta-lactamase ratio, 5 h. Summed up: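 AP-1-bla ME-180 cells with beta-lactamase reporter under AP-1 response element, stimulated with EC50 EGF; compounds titrated, 5 hours at 37 degrees Celsius. CCF4 read at 460/530 nm ratio; positive and negative modulators judged by AC50.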

Test [2] deals with Cytochrome P450 1A2 (Homo sapiens) (UniProt P05177). The test can be described thus: p450-cyp1a2 (AID 410; calls by dose curve; further: potency means the concentration at half of the fitted maximal effect;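 on activity change, negative = inhibition: -100% = full effect of reference inhibitor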). The settings on record: recombinant CYP1A2, luciferin-ME demethylation, luminescence; series mostly up to 25.6 µM. Summed up:
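20nM CYP1A2, 100uM Luciferin-ME (=Km), 100mM KPO4; cpd 10 min RT; +NADPH regen, 60 min RT; stop/detect 20 min; luminescence. Normalized to furafylline 57 uM = full inhibition.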

Test [3] in a line: Stat Signaling Pathway (AID 446).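 Further: ME-180 cervical cancer cells given 40 pM IL-6 alongside compound; SIE-controlled beta-lactamase reporter measured as 460/530 nm FRET emission ratio; on the % scale 0 is the no-effect control and ±100 the full control effect.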 The settings on record: ME-180 (cervical carcinoma) SIE beta-lactamase reporter, IL-6 stimulated, 5 h. Summed up: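 Emission at 460 and 530 nm (excitation 405 nm) reports SIE-controlled beta-lactamase in ME-180 cells. Cells received compound with 40 pM IL-6 for 5 hrs at 37 C; data scaled between 300 pM IL-6 and 125 nM JAK-inhibitor controls.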
Test [4] concerns the target Mitogen-activated protein kinase 10 (Mus musculus) (UniProt Q61831). The test can be described thus: JNK3 AlphaScreen Assay (AID 530).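 Further: kinase came from lysate of stimulated human HepG2 cells; signal reports phosphorylation of biotinylated GST-cJun 1-79 at Ser73 with 10 µM ATP; on the % scale 0 is the no-effect control and ±100 the full control effect.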 The settings on record: JNK3 lysate, c-Jun phosphorylation; series mostly up to 57.1 µM. The procedure, abridged:
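Biotinylated GST-cJun(1-79) served as substrate for JNK3 in HepG2 lysates stimulated with IL-1beta and TNF-alpha. ATP was 10 uM final, pH 7.6. Ser73 phosphorylation was quantified by AlphaScreen (680 nm excitation).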
(In Alpha technology, singlet oxygen from a donor bead excites a nearby acceptor bead.)

Test [5] can be described thus: Cell Viability - BJ (AID 421; calls by dose curve;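 further: potency means the concentration at half of the fitted maximal effect; cells exposed to compound for 40 hours at 37 °C before readout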). The following applies: BJ fibroblast viability, qHTS. The procedure, abridged: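 Cytotoxicity in human BJ foreskin fibroblasts is scored as loss of cellular ATP after a 40-hour exposure, measured by luciferase luminescence. Controls are DMSO and 100 uM tamoxifen.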
Test [6] can be described thus: Cell Viability - Jurkat (AID 426;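 active means dose-dependent loss of cell ATP signal giving a full or clear fitted curve, ranked by lower potency value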;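 further: potency means the concentration at half of the fitted maximal effect; cells exposed to compound for 40 hours at 37 °C before ATP read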). The settings on record: qHTS. Summed up: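 Luminescent ATP read-out (CellTiter-Glo, 20 min at room temperature) after 40 hr compound exposure at 37 °C of Jurkat E6-1 cells, 5000/well. Decreased ATP taken as cytotoxicity; AC50 from standard Hill equation.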
The nature of test [7]: Cell Viability - Hek293 (AID 427;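 active means compounds whose dose-response curve shows a full or clear partial loss of cell viability, called from curve shape rather than a numeric limit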;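 further: potency means the concentration at half of the fitted maximal effect; cells exposed to compound for 40 hours at 37 °C before reading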). The settings on record: qHTS. Summed up:
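qHTS, human embryonic kidney (adenovirus-transformed) cells; 40 hr cpd, 37 °C; CellTiter-Glo ATP luminescence. Norm: DMSO = 0, 100 uM tamoxifen = 100% inhibition. Hill-fit AC50.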
(qHTS replaces the single test concentration by a dilution series.)

Test [8] can be described thus: Cell Viability - HepG2 (AID 433; calls by dose curve; further: potency means the concentration at half of the fitted maximal effect). The following applies: qHTS. Summed up:
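Read-out is luciferase-based quantitation of cellular ATP as a measure of viable HepG2 cells after 40 h treatment at 37 °C. Signal decrease is scaled between DMSO-only and 100 uM tamoxifen controls, with AC50 fitted by the Hill equation.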

The nature of test [9]: Cell Viability - MRC5 (AID 434; calls by dose curve;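 further: potency means the concentration at half of the fitted maximal effect; cells exposed to compound for 40 hours at 37 °C; potency reflects cytotoxicity seen as loss of intracellular ATP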). The settings on record: MRC5 lung fibroblast viability, qHTS. The procedure, abridged:
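Decrease in intracellular ATP, quantified by luciferase light output, reflects compound toxicity toward MRC5 cells exposed for 40 hr in complete culture medium. Concentration-response curves, scaled between DMSO and 100 uM tamoxifen, gave AC50 values.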

Test [10] in a line: Cell Viability - SK-N-SH (AID 435; calls by dose curve;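 further: potency means the concentration at half of the fitted maximal effect; compound exposure lasted 40 h at 37 °C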). The settings on record: SK-N-SH neuroblastoma cell viability qHTS. The procedure, abridged:
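Luminescent ATP signal served as the viability read-out after 40 hours of compound treatment of human neuroblastoma SK-N-SH cells. Concentration-response data, scaled between DMSO and 100 uM tamoxifen, gave AC50 values by standard Hill modeling.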

Test [11] can be described thus: NFAT Signaling Pathway (AID 444).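 Further: carbachol stimulus at about its EC50 of 1 µM final; on the % scale 0 is the no-effect control and ±100 the full control effect.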 The settings on record: Jurkat NFAT-bla M1, carbachol, beta-lactamase ratio, 5 h. The procedure, abridged:
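Jurkat cells carrying an NFAT-driven β-lactamase reporter and co-transfected muscarinic M1 receptor were treated with compound plus carbachol (1 uM final, an EC50 level) for 5 h at 37 °C. CCF4 loading followed for 1 h at RT; 460/530 nm ratio gave %activity.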

The target of test [12] is Glucocorticoid receptor (Homo sapiens) (UniProt P04150). The test can be described thus: GR-GFP Redistribution (AID 450;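 active means compounds whose dose series gives a full or clear partial fitted curve of increased nuclear translocation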; further: potency means the concentration at half of the fitted maximal effect). The settings on record: U2OS GR-GFP nuclear translocation, laser cytometry, 2 h.
Sequence of Glucocorticoid receptor (Homo sapiens) (P04150 whole entry, looked up, the tested form may be a part): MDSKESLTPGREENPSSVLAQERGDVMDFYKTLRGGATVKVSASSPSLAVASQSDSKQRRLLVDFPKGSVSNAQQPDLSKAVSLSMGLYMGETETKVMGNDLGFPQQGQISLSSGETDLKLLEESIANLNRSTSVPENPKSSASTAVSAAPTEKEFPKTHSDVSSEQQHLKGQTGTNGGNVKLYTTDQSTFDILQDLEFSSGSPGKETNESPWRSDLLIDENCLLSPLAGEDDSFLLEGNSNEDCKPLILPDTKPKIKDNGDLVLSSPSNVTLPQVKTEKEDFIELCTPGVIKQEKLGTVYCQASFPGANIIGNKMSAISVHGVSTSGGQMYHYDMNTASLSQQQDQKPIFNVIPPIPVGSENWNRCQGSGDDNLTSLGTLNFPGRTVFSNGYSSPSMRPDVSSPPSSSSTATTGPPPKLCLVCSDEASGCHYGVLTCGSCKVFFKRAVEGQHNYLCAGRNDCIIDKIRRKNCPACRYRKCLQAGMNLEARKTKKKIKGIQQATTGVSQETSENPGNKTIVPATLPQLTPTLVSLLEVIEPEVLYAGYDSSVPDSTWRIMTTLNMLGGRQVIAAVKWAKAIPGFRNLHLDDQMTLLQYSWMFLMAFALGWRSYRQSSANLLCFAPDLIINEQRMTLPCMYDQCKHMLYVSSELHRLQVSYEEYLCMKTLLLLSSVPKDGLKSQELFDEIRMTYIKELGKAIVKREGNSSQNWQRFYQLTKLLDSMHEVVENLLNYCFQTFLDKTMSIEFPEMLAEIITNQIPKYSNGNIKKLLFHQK
Test [13] can be described thus: Cell Viability - HUV-EC-C (AID 542; active means well fitted curve in the direction sought with a large enough effect; an effect the other way counts as inactive or inconclusive; further: on the % scale 0 is the no-effect control and ±100 the full control effect; nearly all actives have a fitted effect of over 35% in size). The settings on record: HUV-EC-C endothelial cell viability, qHTS; series mostly up to 92.2 µM. Summed up:
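Luminescent ATP read-out (CellTiter-Glo, 20 min room temperature) after 40 hr compound treatment of HUV-EC-C cells at 37 °C. Concentration-response data fitted with the standard Hill equation to give AC50; tamoxifen and doxorubicin served as positive controls.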

Test [14] can be described thus: Cell Viability - SH-SY5Y (AID 544; active means well fitted curve in the direction sought with a large enough effect; an effect the other way counts as inactive or inconclusive;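 further: 0% = DMSO alone and -100% = 100 µM tamoxifen; nearly all actives have a fitted effect of over 55% in size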). The following applies: SH-SY5Y neuroblastoma cell viability; series mostly up to 92.2 µM. Summed up: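 SH-SY5Y, 1500 cells/well, 5 hr pre-incubation 37 °C; cpd 40 hr 37 °C; CellTiter-Glo 20 min RT; luminescence (ATP) read. qHTS concentration-response, Hill fit → AC50. Tamoxifen, doxorubicin as positive controls.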
Test [15] is described as follows: Cell Viability - Mesenchymal (AID 546; active means well fitted curve in the direction sought with a large enough effect; an effect the other way counts as inactive or inconclusive;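 further: cells exposed to compound for 40 hours before reading; 0% = DMSO only and -100% = 100 µM tamoxifen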). The settings on record: mesenchymal cells viability, qHTS; series mostly up to 91.7 µM. The procedure, abridged:
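In this qHTS cytotoxicity format, glomerulus-derived human mesenchymal kidney cells received compound for 40 hr, then luciferase-based ATP quantitation. Concentration-response data were fitted with the Hill equation.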

Test [16] concerns the target Glucocorticoid receptor (Homo sapiens) (UniProt P04150). The test can be described thus: GR-EFC Redistribution (AID 451; calls by dose curve; further: potency means the concentration at half of the fitted maximal effect). The settings on record: CHO-K1 GR-EFC translocation, beta-gal luminescence, 2 h. Summed up:
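CHO-K1 cells stably expressing nuclear-localized β-gal enzyme acceptor and GR fused C-terminally to the enzyme donor fragment; ligand-driven nuclear translocation restores β-gal by complementation. Compounds titrated up to 46 uM final, 2 h at 37 °C; luminescence read.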

The target of test [17] is Lysosomal acid glucosylceramidase (Homo sapiens) (UniProt P04062). The test can be described thus: Glucocerebrosidase-p2 (AID 348; in the data active means potency below about 10 µM; further: potency means the concentration at half of the fitted maximal effect). The following applies: purified GBA, blue fluorogenic substrate, 40 min. The procedure, abridged:
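Normal human glucocerebrosidase (0.2 nM) with blue fluorogenic substrate (80 uM final) in citrate/phosphate pH 5.9 with 10mM sodium taurocholate, 0.01% tween-20; 40 min RT, NaOH/glycine stop; fluorescence Ex 365/Em 440; AC50 from a titration from 0.6 nM upwards.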

Sequence of Cytochrome P450 1A2 (Homo sapiens) (P05177 whole entry, looked up): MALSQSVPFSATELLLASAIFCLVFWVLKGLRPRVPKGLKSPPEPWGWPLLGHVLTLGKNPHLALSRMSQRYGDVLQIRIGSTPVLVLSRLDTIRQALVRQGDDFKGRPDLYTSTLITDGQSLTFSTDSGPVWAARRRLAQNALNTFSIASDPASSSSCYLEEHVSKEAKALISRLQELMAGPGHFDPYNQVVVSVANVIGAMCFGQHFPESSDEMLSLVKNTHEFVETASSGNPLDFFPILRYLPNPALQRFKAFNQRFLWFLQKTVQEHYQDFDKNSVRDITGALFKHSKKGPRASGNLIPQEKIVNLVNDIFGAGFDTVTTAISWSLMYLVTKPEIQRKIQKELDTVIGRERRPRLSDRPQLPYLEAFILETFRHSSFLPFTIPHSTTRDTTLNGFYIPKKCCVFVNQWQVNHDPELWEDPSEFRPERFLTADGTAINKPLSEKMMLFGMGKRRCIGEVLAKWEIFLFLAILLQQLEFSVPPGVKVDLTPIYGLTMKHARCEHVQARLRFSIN
Sequence of Lysosomal acid glucosylceramidase (Homo sapiens) (P04062 whole entry, looked up): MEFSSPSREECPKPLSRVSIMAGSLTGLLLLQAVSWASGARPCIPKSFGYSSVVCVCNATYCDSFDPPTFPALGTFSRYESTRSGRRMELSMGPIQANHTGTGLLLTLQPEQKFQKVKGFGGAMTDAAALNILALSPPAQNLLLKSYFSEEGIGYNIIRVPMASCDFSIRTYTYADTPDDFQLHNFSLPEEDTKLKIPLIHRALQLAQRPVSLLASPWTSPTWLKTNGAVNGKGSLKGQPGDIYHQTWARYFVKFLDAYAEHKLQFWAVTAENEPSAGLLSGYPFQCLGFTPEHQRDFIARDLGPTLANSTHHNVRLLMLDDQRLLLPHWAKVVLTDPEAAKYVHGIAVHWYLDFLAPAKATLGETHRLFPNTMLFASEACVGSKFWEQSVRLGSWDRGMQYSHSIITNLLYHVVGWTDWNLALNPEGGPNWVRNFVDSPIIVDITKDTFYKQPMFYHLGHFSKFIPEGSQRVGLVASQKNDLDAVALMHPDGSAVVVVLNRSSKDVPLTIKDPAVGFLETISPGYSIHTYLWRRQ

Consider `c1ccc(CN(CC2=NCCN2)c2ccccc2)cc1`, for which the activity change, negative = inhibition in [1] (at 17.2 µM (top of the series)) was 6.18% (inactive) and 2.47% (inactive) and 4.31% (inactive). The Potency result in test [2] and in test [4] was “inactive” throughout. In addition, the activity, negative = inhibition in test [3] (at 17.2 µM (top of the series)) is -2.58% (inactive) and 2.91% (inactive) and -16.4% (inactive).

For `C[C@]12C[C@H](O)[C@H]3[C@@H](CCC4=CC(=O)CC[C@@]43C)[C@@H]1CC[C@@H]2C(=O)CO`, the activity change, negative = inhibition in test [1] (at 17.2 µM (top of the series)) was 0.397% (inactive); in test [11] (at 17.2 µM (top of the series)), 2.08% (inactive). Moreover, the Potency in test [5], in test [6], in test [7], in [8], in test [9] and in [10] was > 92 µM (inactive) in each case. Besides, in [12], the Potency is 0.00593 µM (active). For the same molecule, the activity, negative = inhibition in test [3] (at 17.2 µM (top of the series)) is 3.29% (inactive). Moreover, the Potency entry in test [13] and in test [14] was “inactive” each time. The result in test [15] was inactive.

Take `CC(C)C(=O)c1c(C(C)C)nn2ccccc12`: the activity change, negative = inhibition was -2.6% (inactive) in [1] (at 38 µM (top of the series)) and -1.94% (inactive) in test [11] (at 38 µM (top of the series)). In addition, the Potency in [2] was 1.26 µM (active) and 631 nM (active). For the same molecule, the activity, negative = inhibition in test [3] (at 38 µM (top of the series)) is 2.52% (inactive). Moreover, the Potency result in test [4] is “inactive”.

As for `NC(N)=NCCC[C@H](N)C(=O)O`, the results for the activity change, negative = inhibition in test [1] (at 38 µM (top of the series)) and in test [11] (at 38 µM (top of the series)) were -0.498% (inactive) and -0.248% (inactive), respectively. In addition, the Potency result was “inactive and 31.6 µM (active)” in test [2]; > 46 µM (inactive) in test [12]; > 46 µM (inactive) in test [16]. Further, the Potency result in test [4] was “inactive”.

As to `CCCCN1CCCC[C@H]1C(=O)Nc1c(C)cccc1C`, the activity change, negative = inhibition in test [1] (at 17.2 µM (top of the series)) is 0.542% (inactive); in [11] (at 17.2 µM (top of the series)) it was 3.05% (inactive). The Potency in [2] was 5.01 µM (active). The activity, negative = inhibition in test [3] (at 17.2 µM (top of the series)) is 1.67% (inactive). Also, the Potency result in test [4] is “inactive”.

`Cc1cccc(Nc2cc(Cl)nc(SCC(=O)O)n2)c1C`: the Potency is > 11.4 µM (inactive) in test [17]; > 46 µM (inactive) in test [12]; > 46 µM (inactive) and > 9.22 µM (inactive) in [16]. Besides, the activity change, negative = inhibition in test [1] (at 7.69 µM (top of the series)) was 3.12% (inactive); in test [11] (at 7.69 µM (top of the series)) it was 11.7% (inactive); in [4], 0.662% [at 11.4 µM] (inactive). The Potency result in test [2] was “inactive”. Moreover, the activity, negative = inhibition in [3] (at 7.69 µM (top of the series)) is 0.678% (inactive).

`C#CCN(C)Cc1ccccc1`: the activity change, negative = inhibition in test [1] (at 17.2 µM (top of the series)) is -4.72% (inactive) and 6.12% (inactive); in test [1] (at 38 µM (top of the series)) it was 1.9% (inactive); in [11] (at 17.2 µM (top of the series)), 4.68% (inactive) and -0.725% (inactive); in [11] (at 38 µM (top of the series)), 4.11% (inactive). In addition, the Potency result in [2] and in test [4] was “inactive” each time. Moreover, the activity, negative = inhibition in test [3] (at 17.2 µM (top of the series)) was 8.61% (inactive) and -2.46% (inactive). In addition, the Potency in test [12] was > 46 µM (inactive) and > 20.6 µM (inactive); in test [16], > 46 µM (inactive) and > 20.6 µM (inactive).
